Source: PubChem
Rows were chosen to be rich in hits. Some 11% of all compounds tested hit in one or more screens of this group.
USP17 inh = human USP17-like deubiquitinase inhibition; A8MUK1; purified USP17, Ub-rhodamine cleavage fluorescence, 3 h; inhibition, % at 50 µM; hit rate 6.5% among 47,000; AID 1645855
OTUD3 block = inhibitors of human OTUD3 deubiquitinase; AID 1645858; hit rate 0.7% among 47,000; Q5T2D3; inhibition, % at 25 µM; purified OTUD3, Ub-rhodamine fluorescence, 2 h
USP30 inh = blocks human USP30 ubiquitin-rhodamine cleavage; inhibition, % at 25 µM; Q70CQ3; AID 1645860; hit rate 5.3% among 47,000; purified USP30, Ub-rhodamine cleavage fluorescence
USP28 block = blocks human USP28 ubiquitin-rhodamine cleavage; Q96RU2; purified USP28, Ub-rhodamine cleavage fluorescence, 30 min; inhibition, % at 25 µM; hit rate 3% among 47,000; AID 1645857
Target sequence (Q96RU2 whole entry, looked up): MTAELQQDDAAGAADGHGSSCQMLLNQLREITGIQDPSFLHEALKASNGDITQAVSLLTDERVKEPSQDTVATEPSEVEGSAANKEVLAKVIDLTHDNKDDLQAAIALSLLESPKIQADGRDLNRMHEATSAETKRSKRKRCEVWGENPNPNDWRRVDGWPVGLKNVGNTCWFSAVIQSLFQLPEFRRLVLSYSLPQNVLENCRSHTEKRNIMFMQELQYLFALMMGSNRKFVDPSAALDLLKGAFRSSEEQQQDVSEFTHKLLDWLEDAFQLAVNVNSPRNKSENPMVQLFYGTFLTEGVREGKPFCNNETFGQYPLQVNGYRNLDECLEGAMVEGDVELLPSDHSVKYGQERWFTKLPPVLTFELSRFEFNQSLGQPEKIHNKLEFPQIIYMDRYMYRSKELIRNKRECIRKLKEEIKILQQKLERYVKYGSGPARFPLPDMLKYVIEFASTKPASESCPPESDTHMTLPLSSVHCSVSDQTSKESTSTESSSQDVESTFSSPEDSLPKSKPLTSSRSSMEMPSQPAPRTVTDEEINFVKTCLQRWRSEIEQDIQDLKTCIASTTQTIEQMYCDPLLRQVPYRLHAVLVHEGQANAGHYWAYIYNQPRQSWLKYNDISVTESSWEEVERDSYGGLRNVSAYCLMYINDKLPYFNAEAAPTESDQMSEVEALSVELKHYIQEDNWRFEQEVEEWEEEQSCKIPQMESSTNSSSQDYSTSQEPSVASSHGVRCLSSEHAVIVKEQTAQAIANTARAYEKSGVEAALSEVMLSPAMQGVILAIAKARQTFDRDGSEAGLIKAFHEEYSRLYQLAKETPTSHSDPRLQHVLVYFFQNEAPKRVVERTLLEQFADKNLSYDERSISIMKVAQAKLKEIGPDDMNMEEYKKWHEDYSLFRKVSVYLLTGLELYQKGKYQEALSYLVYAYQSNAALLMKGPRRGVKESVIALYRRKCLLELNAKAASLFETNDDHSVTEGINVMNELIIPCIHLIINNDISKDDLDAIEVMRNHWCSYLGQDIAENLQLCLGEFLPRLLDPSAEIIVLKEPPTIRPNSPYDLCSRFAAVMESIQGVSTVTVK
The depositor's hits bear a star; i = inactive; x = no result shown. No stated cut-off is given here; in the data, active means inhibition above about 30%; inactive means the rest.

SMILES | USP17 inh | OTUD3 block | USP30 inh | USP28 block
O=C(CCC(=O)N(c1ccccc1)c1ccccc1)Nc1cccc(C(F)(F)F)c1 | 18 | 26 | 34* | 15
O=C(c1ccco1)C1C2C(=O)N(c3ccc(Br)cc3)C(=O)C2C2c3ccccc3C=CN12 (centres undefined) | 2 | -11 | -298 | -13
Cn1cc(C(=O)Oc2ccc(F)cc2F)c(C(F)(F)F)n1 | 6 | -1 | 13 | 6
Cc1cccn2cc(C(=O)N3CCN(c4ccccn4)CC3)nc12 | 15 | 15 | 23 | 5
CCCOC(=O)c1cc(NC(=O)c2ccc(OCC)c(Cl)c2)ccc1N1CCOCC1 | -10 | -2 | 19 | 49*
CCOc1ccc(NC(=O)CSC2=NC3(CCCC3)Nc3ccccc32)cc1 | 30* | -4 | -59 | -6
Cc1c(Cl)cccc1S(=O)(=O)N1CCC2(CC1)CC2c1nc(-c2cccnc2)no1 (centres undefined) | 15 | 7 | 35* | 7
CN1CC[C@@]2(C(=O)N3CCCC3)CCN(C(=O)Nc3ccc(Cl)cc3)CC[C@@H]12 | -17 | -3 | -15 | -5
O=C(COc1cccc(Cl)c1)N1CCSc2ccccc21 | 25 | 22 | 36* | 39*
Cc1ccc2c(c1)c(=O)cc(C(F)(F)F)n2C[C@H]1CCCN1C(=O)C(C)C | 0 | 0 | 2 | 24
O=C(Nc1cccc(Cl)c1)c1cccc(-n2cnnc2)n1 | 7 | 5 | x | x
O=C(Nc1ccc(Cl)cc1)c1cccc(OCc2ccccc2)c1 | 0 | -1 | -4 | 1
Cc1nc(-c2ccc(NC(=O)N3CCC(Cc4ccccc4)CC3)cc2)no1 | 9 | 8 | 10 | 39*
Clc1cccc(COc2ccc(-n3cnnn3)cc2)c1 | 12 | 6 | 18 | 49*
Cc1ccccc1NC(=O)c1ccn(COc2ccc(Cl)cc2)n1 | 19 | 10 | 19 | 59*
Cc1cc(C)cc(-n2c(-c3ccccc3)cn3c4c(=O)n(C)c(=O)n(C)c4nc23)c1 | 0 | -3 | 7 | -5
Cc1ccc(Nc2nc(Nc3cccc(Cl)c3)nc3nccnc23)cc1 | -164 | -210 | i | -210
COc1ccc(CCNC(=O)C(=O)NCc2ccc(Cl)cc2)cc1OC | 41* | 7 | 24 | 17
Cc1nc(NCc2ccccc2)ncc1C(=O)NCc1ccc2c(c1)OCO2 | 3 | -63 | -238 | -10
Cc1ccc(NC(=O)c2ccc(-n3nccc3C)cc2)c(O)c1 | -2 | -6 | -52 | -12
CC(Oc1cccc(Cl)c1)C(=O)NCc1noc(C2CCCCC2)n1 (centres undefined) | x | -3 | -14 | 1
CC(Oc1ccc(Cl)cc1Cl)C(=O)OCC(=O)Nc1ccc2[nH]c(=O)[nH]c2c1 (centres undefined) | 14 | -15 | -29 | -21
O=C(NCCCc1nc2ccccc2n1Cc1c(Cl)cccc1Cl)c1ccco1 | 74* | 28 | 11 | 47*
Nc1c(C(=O)NCCc2ccccc2)nnn1-c1ccc(F)cc1 | 61* | 13 | 9 | 3
COc1ccc(NC(=O)c2oc(=O)c3ccccc3c2-c2ccccc2)cc1Cl | 6 | 0 | 0 | 1
SMILES | USP17 inh | OTUD3 block | USP30 inh | USP28 block
COc1ccc(C(C)NC(=O)c2cc(NC(C)=O)cc3nc(C)ccc23)cc1 (centres undefined) | 17 | -5 | -73 | -9
COc1ccc(C(=O)CSc2nnc3n(Cc4ccc(C)cc4)c(=O)c4ccccc4n23)cc1OC | 25 | 13 | 45* | 16
COc1ccc(NS(=O)(=O)c2cccc(NC(=O)CCC(=O)c3ccc(Cl)cc3)c2)cc1 | 9 | -4 | -1 | 4
COCCCNc1c(C#N)c2c(c3nncn13)CN(C(C)C)CC2 | -46 | -47 | -157 | -50
Cc1ccc(NC(=O)C2CCN(S(C)(=O)=O)c3cc(C)ccc3O2)cc1 (centres undefined) | -7 | -1 | -7 | -3
COc1cccc(CNC(=O)c2ccccc2OCc2ccccc2)c1 | 31* | 17 | 41* | 19
O=C(COC(=O)c1ccccc1O)Nc1ccc2[nH]c(=O)[nH]c2c1 | 21 | 6 | 34* | 28
C=C(NC(=O)C(=C)NC(=O)C(=C)NC(=O)C(=C)NC(=O)c1ccc2c(n1)-c1coc(n1)C(=C)NC(=O)C(=C)NC(=O)c1csc(n1)C(C)NC(=O)c1csc(n1)CNC(=O)c1coc(n1)C(CSC)NC(=O)C(C(C)O)NC(=O)c1csc-2n1)C(=O)O (centres undefined) | -39 | -28 | -314 | -50
Cc1ccc(Cl)cc1N(Cc1ccc(C(=O)N2CCOCC2)cc1)S(=O)(=O)c1ccccc1 | x | 11 | 50* | 16
Cc1ccc(S(=O)(=O)N(Cc2ccco2)Cc2cc3ccccc3[nH]c2=O)cc1 | -1 | 7 | 0 | -1
CC(C)(C)c1ccc(S(=O)(=O)Nc2ccc(Cc3ccncc3)cc2)cc1 | -5 | -9 | 36* | 2
O=C(CCCCn1c(=O)c2ccccc2n(CC(=O)Nc2ccc(F)c(Cl)c2)c1=O)NCc1ccco1 | 70* | 26 | -6 | 22
CC(C)=CCc1c2c(c3occ(-c4ccc(O)cc4)c(=O)c3c1O)C=CC(C)(C)O2 | 91* | 44* | 57* | 42*
O=C(Cn1cnc2c(cnn2-c2cccc(Cl)c2)c1=O)N1CCCC1 | -23 | -9 | -46 | -23
COc1ccccc1CNC(=O)c1cc(-c2ccccn2)n[nH]1 | x | 14 | 11 | 3
CN(Cc1ccc2c(c1)OCO2)C(C(=O)Nc1ccc(F)cc1)c1ccccc1 (centres undefined) | 13 | 10 | 39* | 12
COc1ccc(CSc2nnc(-c3ccccn3)n2-c2ccc(OC)cc2)cc1 | 6 | 7 | 38* | 10
O=C(Nc1cccc(-c2noc(C3CCC3)n2)c1)C1CC(=O)N(c2ccccc2)C1 (centres undefined) | 60* | 0 | -1 | -5
Cc1ccc(C)c(NC(=O)Cc2nc(-c3ccccn3)n[nH]2)c1 | x | 7 | -35 | -10
Cc1ccc(C(=O)NCCc2nc(-c3ccc4c(c3)OCO4)n[nH]2)cc1F | 47* | 8 | 69* | 16
COc1ccc(C)cc1NC(=O)c1ccc(N2CCOCC2)nn1 | 52* | 4 | 54* | 9
Cc1cc(C)c(NC(=O)Cn2c(=O)n(Cc3ccccc3)c(=O)c3nn(C)cc32)c(C)c1 | 68* | 44* | 85* | 64*
COc1ccc2nc(N(Cc3ccncc3)C(=O)c3ccc(C)cc3)sc2c1 | -37 | 1 | -67 | -18
O=C(NCCc1ccco1)c1ccc(N2CCOc3ccccc32)s1 | 57* | 14 | 47* | 22
CC(=O)Nc1ccc(CN2CC[C@H](c3nc4ccccc4n3C)C2)cc1 | -25 | -1 | -8 | -3
SMILES | USP17 inh | OTUD3 block | USP30 inh | USP28 block
Cc1cc2nccc(C3(C)CCCN3Cc3scnc3C)n2n1 (centres undefined) | 3 | 1 | 28 | 3
O=C1CC(c2ccccc2)S(=O)(=O)c2ccccc2N1Cc1cccc(F)c1 (centres undefined) | 7 | 11 | 23 | 11
O=C(O)C(Cc1ccccc1)NS(=O)(=O)c1ccc2c(c1)OCCO2 (centres undefined) | -8 | 6 | 1 | 6
COc1ccc(-c2cc3nc([C@H](C)NC(=O)Cc4cccc(F)c4)nn3cn2)cc1 | 37* | 17 | 60* | 12
O=C(COC(=O)CCc1ccc(S(=O)(=O)N2CCOCC2)cc1)Nc1ccc2c(c1)OCCO2 | x | 9 | 20 | 65*
CC1(C)CC(=O)C2=C(C1)Nc1ccccc1N(C(=O)Cc1ccccc1)C2c1ccc(Cl)cc1 (centres undefined) | 49* | 17 | 29 | 19
COc1ccc2c(c1)OC(C)(C)[C@H]1CC3(CCNCC3)CO[C@H]21 | -1 | -5 | -7 | -6
